Experimental data from the supplement of paper PMC6555819.

Columns and labels:
Assay in all cases: PBM binding z-score (relative to random genomic background probes); higher = stronger binding; sequences stand for … in GC…GCGATTGACAGCGTAGAATGAAGG
[1] = test system: PPARg:RXRa IVT, anti-PPARg (NR concentration 270 nM, RXRa partner concentration 90 nM)
How it was run: (§1)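 On custom Agilent 4×180K arrays, double-stranded probes with 34-nt variable regions carried direct-repeat seeds, single-nucleotide variants, half-site ablations or random human genomic background. Ligand-free nuclear receptor dimers were applied for 1 h, and binding was read with antibodies against each partner (one per run). Binding z-scores come from regression-normalized fluorescence, with the random background probes as reference.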

[2] = test system: PPARg DBDmut:RXRa IVT, anti-PPARg (DBD mutation: PPARg1 K132A/R137A, NR concentration 270 nM, RXRa partner concentration 90 nM)
How it was run: as §1

[3] = test system: PPARg DBDmut IVT, anti-PPARg (DBD mutation: PPARg1 K132A/R137A, NR concentration 270 nM)
How it was run: as §1

[4] = test system: PPARg homodimer (NR concentration 180 nM)
How it was run: as §1

[5] = test system: PXR homodimer (NR concentration 270 nM)
How it was run: as §1

[6] = test system: RARa:RXR (NR concentration 270 nM, RXRa partner concentration 90 nM)
How it was run: as §1

[7] = test system: RARa homodimer (NR concentration 270 nM)
How it was run: as §1

[8] = test system: RARb homodimer (NR concentration 270 nM)
How it was run: as §1

[9] = test system: RARb:RXRa (NR concentration 270 nM, RXRa partner concentration 90 nM)
How it was run: as §1

[10] = test system: PXR:RXRa (NR concentration 270 nM, RXRa partner concentration 90 nM)
How it was run: as §1

Sequence	PBM binding z-score [1]	PBM binding z-score [2]	PBM binding z-score [3]	PBM binding z-score [4]	PBM binding z-score [5]	PBM binding z-score [6]	PBM binding z-score [7]	PBM binding z-score [8]	PBM binding z-score [9]	PBM binding z-score [10]
CGTCAAAGGTCAACTAAGGTAACGTAAAGCACGC	5.93	1.03	0.957	4.87	1.59	6.58	3.77	5.33	–	–
CCTACTGGGTCAAAGGTCATTGATTCCAATGCTC	8.67	3.67	3.47	7.2	3.3	–	2.65	5.06	–	–
CGTCAAAGGTCATAGGAGGTCAGTGAAGACAGAT	6.23	1.59	3.77	5.41	4.17	–	3.82	5.95	–	–
GGAACGAGGGCATTCGAGTTCATAGCATGGCGAT	2.61	0.143	-0.584	0.888	14	2.84	-0.506	2.4	2.75	–
TCTAGTTGGTCAAAGGTCACGCACTCGAAATGCG	6.68	3.73	2.56	6.55	1.96	–	4.59	5.32	–	–
TGTCAATGTTCAAAGGTAACGTAAGTATCCACAC	1.8	1.27	0.82	0.516	-0.115	0.48	-0.4	0.732	1.09	–
TCTAGTGGGTCAAAGGTCACACACTCGAAATGCG	8.52	2.65	1.71	4.18	1.74	–	2.97	5.22	–	–
CTACCAAGGTCAACAAGGTCGTTGATTACTATTC	4.74	1.26	1.4	4.44	12.6	6.63	3.35	5.25	–	–
CGTCCAAGGTCATAGAGGTCAGTGAATGCCGAGT	4.48	0.246	1.44	7.41	13.8	–	3.94	5.34	5.39	–
CAAACGAGGTCAAAGGTCAAAGTCGAGCCAACCA	8.38	5.96	5.7	7.87	5.27	–	6.67	5.59	–	–
ATATGTAGGTTAGGGGTCATTCAGGTTGGTTCGC	7.13	1.75	2	5.22	6.76	–	2.76	4.47	3.82	–
CAAACGAGGTCACAGAGGTCAAAGTCCGTGCGTA	7.63	3.35	5.12	7.88	15.3	–	5.39	5.83	–	–
TATACGGGGTCAAAGGCCAGAGTACGAATGTCGA	6.45	4.68	3.02	3.58	1.98	–	1.66	4.34	5.29	–
ATATGTAGGTTAAAGGTCATTCAGGTTGGTTCGC	8.56	4.82	3.73	4.43	7.91	–	3.28	4.8	4.74	–
CCTTACGGGTCACGAGGTCATAGCACGACGAGCG	6.02	2.06	1.59	5.34	2.24	–	2.17	4.95	5.23	–
ACTCGGAGGTCAAAGGTCAGAGCTACGCCAGTGA	6.2	2.13	2.31	6.27	1.87	–	3.86	5.48	–	–
CAAACTAGGTCAAGAGGTCAAAGTTCGCTTCCCG	8.83	3.82	5.91	10.9	5.01	–	4.53	5.71	5.51	–
CGTCCAAGGTCAAAGGTCATTGAAGAGATGACGG	6.27	2.57	0.832	5.55	4.59	–	5.35	5.63	6.2	–
ATATGTAGGTTAACTGGGGTCATTCAGACTAGGC	7.34	1.81	2.42	1.95	5.25	5.93	1.61	4.28	3.55	–
ACTTACGGGTCAACGAGGTCATAGCACGCGTATA	5.29	2.33	3.32	4.63	11.6	7.02	2.3	5.04	4.82	–

Sequence	PBM binding z-score [1]	PBM binding z-score [2]	PBM binding z-score [3]	PBM binding z-score [4]	PBM binding z-score [5]	PBM binding z-score [6]	PBM binding z-score [7]	PBM binding z-score [8]	PBM binding z-score [9]	PBM binding z-score [10]
CAAACGAGGTCAAGGTCAAAGTCGGTTTGTGCCA	7.3	3.16	1.96	4.15	4.12	–	2.66	5.54	–	–
CAAAATAGGTCACGAAAGGTCAAAGTCGAATGAC	8.54	5.84	4.87	10.7	3.21	–	7.69	5.79	6.03	–
CGTCCAAGGTCACAGAGGTCAGTGAATGCCGAGT	5.63	1.12	0.337	3.92	12.2	6.75	2.06	5.82	–	–
AGAACGAGGTCACGCTGAGTTGATAGCAGAGTAG	7.41	3.83	1.29	4.17	2.35	6.71	1.26	4.38	–	–
CGTCTAAGGTCATAGGAGGTCAGTGAAGACAGAT	4.85	1.68	1.09	6.3	6.55	–	3.85	5.47	5.66	–
AGTCAAAGTTCATCTAGGTCACGTAAGATATGCT	6.09	1.86	2.18	4.77	13.9	6.05	2.4	5.12	–	–
CCTTAGGGGTCACTCCAGGTTATAGCATCGGAGT	5.37	2.85	0.901	3.42	0.789	–	1.3	4.71	5.36	–
CAAACAAGGTCACGAAAGGTCAAAGTCGAATGAC	7.11	3.1	3.53	8.44	7.51	–	5.3	6.14	–	–
CAAACGAGGTCAAGAGGTCAAAGTCCGCTTCCCG	7.14	1.86	1.69	5.31	6.05	8.32	2.73	6.42	–	–
CAAACAAGGTCACCGGAAGGTCAAAGTCCGCATG	6.66	3.88	3.51	10.2	4.84	–	5.98	5.88	–	–
ACTTAGGGGTCAACGAGGTTATAGCACGCGTATA	5.93	2.39	2.86	3.01	9.1	–	2.38	5.02	–	–
GGAACGAGGTCATTCGAGTTGATAGCATGGCGAT	5.89	0.79	0.0541	1.95	7.74	5.14	-0.0279	3.81	4.9	–
TCTCGGAGGTCACGAAAGGTCAGAGCTCGACATC	6.3	1.39	2.35	6.9	3.6	–	5.11	6.12	–	–
GCTTAGGGGTCAAAGGTTATAGCATGAATAGAAT	6.52	3.02	2.44	2.86	1.2	–	1.8	4.64	–	–
AATACAGGGTCATCGTAGGTCAGAGTACGCACAG	5.07	3.45	1.68	3.34	1.57	6.33	1.7	4.58	4.69	–
GATACGGGGTCAAGGCCAGAGTACGCGTATTGAT	6.14	2.81	2.07	4.21	1.08	–	2.18	4.32	5.26	–
AATACGGGGTCATCGTAGGCCAGAGTACGCACAG	5.98	1.67	2.1	3.3	1.94	–	1.73	4.48	5.09	–
ATATGTAGGTCAAGGGTCATTCAGGTTGGTTCGC	9.34	5.02	3.68	4.44	2.53	–	1.72	5.1	5.35	–
CGAACTAGGTCAAGGGACAGTGAAAGGCGACGTA	8.18	–	0.0336	1.42	-0.504	1.71	0.0645	2.99	3.92	0.929
